Laboratory results as given in PubChem BioAssay AID2284195 (EPA ToxCast).
Activity calls are given as the source filed them. The calls were made as follows: active = hit-call score of the fitted dose curve at least 0.9, where 1 is the maximum; inactive = score below 0.9.

biological target: Retinoic acid receptor alpha (Homo sapiens) (UniProt P10276); assay: ERF_TW_NR_hRARa: Eurofins (ERF) Nuclear Receptor (NR) Radioligand Binding LeadHunter Assay for human Retinoic Acid Receptor alpha (RARa) Agonism
Sequence (P10276 whole entry, looked up): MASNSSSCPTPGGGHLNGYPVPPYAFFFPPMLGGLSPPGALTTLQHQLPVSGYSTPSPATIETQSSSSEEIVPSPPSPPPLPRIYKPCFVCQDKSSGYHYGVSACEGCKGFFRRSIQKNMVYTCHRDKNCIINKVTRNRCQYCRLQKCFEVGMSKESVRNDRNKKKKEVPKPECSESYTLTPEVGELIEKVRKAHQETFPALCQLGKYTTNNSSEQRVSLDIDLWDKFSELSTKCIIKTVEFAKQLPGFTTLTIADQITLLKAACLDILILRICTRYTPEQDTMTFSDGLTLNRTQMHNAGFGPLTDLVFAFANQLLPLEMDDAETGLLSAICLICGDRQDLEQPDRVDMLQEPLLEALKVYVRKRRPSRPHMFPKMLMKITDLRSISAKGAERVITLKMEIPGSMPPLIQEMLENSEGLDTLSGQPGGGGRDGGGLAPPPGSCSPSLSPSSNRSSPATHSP
Description: ERF_TW_NR_hRARa is a biochemical, single-readout assay that uses extracted gene-proteins in a cell-free assay. Measurements were taken 2 hour after chemical dosing in a 96-well plate. See RARalpha Human retinoic acid NHR Binding (Agonist Radioligand) Assay, Panlabs.ERF_TW_NR_hRARa is an assay component calculated from the ERF_TW_NR_hRARa assay. It is designed to measure radioligand binding using a type of binding reporter as detected by scintillation counting with radiometry technology.Data from the assay component ERF_TW_NR_hRARa was analyzed at the assay endpoint, ERF_TW_NR_hRARa, in the positive analysis fitting direction relative to DMSO as the negative control and baseline of activity. Using a type of binding reporter, gain-of-signal activity can be used to understand changes in radioligand binding as they relate to gene RARA. To generalize the intended target to other relatable targets, this assay endpoint is annotated to the nuclear receptor intended target family, where the subfamily is retinoic acid receptor.
Human recombinant RARalpha-LBD expressed in insect cells are used in modified Tris-HCl buffer pH 7.4. A 0.025 ug aliquot is incubated with 3 nM [3H]9-cis-Retinoic acid and 1 ug Anti-GST antibody for 2 hours at 4C. Non-specific binding is estimated in the presence of 1 uM 9-cis-retinoic acid. Receptors are counted to determine [3H]9-cis-Retinoic acid specifically bound. […]

Structure (SMILES) | AC50
O=C(/C=C/c1ccc(O)cc1)CC(=O)/C=C/c1ccc(O)cc1 | 2240 nM (active)
